Results: PubChem BioAssay AID1159580 (chemical genetic matrix, 2015)
Values joined by “and” are separate entries in the source; they are usually repeats but may differ in a detail not shown here. Equal entries are not always repeated. About 2,000 (36%) of roughly 5,500 compounds were called active. Not shown: some 18% with an inconclusive outcome. No stated cut-off is given here; in the data, active means normalized growth mostly below about 0.91 (no sharp cut-off); inconclusive means no clear call, values can overlap the other calls; inactive means mostly above about 0.92. Some of the results follow.

Assay: chemical genetic growth profiling, strain panel (AID 1159580);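 further: tested at 20 µM; growth read once vehicle control cultures reached saturation at 30 °C; 1 = growth at the plate median or of vehicle wells; lower values mean less growth of the strain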
Conditions: S. cerevisiae deletion strains, growth OD

Measured: normalized growth

CCCCNC(=O)NS(=O)(=O)c1ccc(C)cc1
inactive: locus YAL013W, strain DEP1, hits give low values 0.995 | locus YAL021C, strain ccr4, hits give low values 1.02 | locus YAL026C, strain drs2, hits give low values 1.01 | locus YAL030W, strain snc1, hits give low values 1.02 | locus YAL040C, strain CLN3, hits give low values 0.997 | locus YBL061C, strain skt5, hits give low values 1.01 | locus YBR009C, strain hhf1, hits give low values 0.973 | locus YBR021W, strain FUR4, hits give low values 1.01 | locus YBR023C, strain chs3, hits give low values 1.02 | locus YBR171W, strain sec66, hits give low values 1.01 | locus YBR229C, strain ROT2, hits give low values 0.993 | locus YBR231C, strain swc5, hits give low values 1.01 | locus YBR279W, strain paf1, hits give low values 0.995 | locus YCL011C, strain gbp2, hits give low values 1 | locus YCL016C, strain dcc1, hits give low values 0.993 | locus YCL029C, strain bik1, hits give low values 0.979 | locus YCL061C, strain MRC1 (second series), hits give low values 1 | locus YCL061C, strain MRC1, hits give low values 1.01 | locus YCL069W, strain vba3, hits give low values 1.02 | locus YCR088W, strain abp1, hits give low values 1.02 | locus YDL005C, strain med2, hits give low values 1.01 | locus YDL035C, strain GPR1, hits give low values 0.989 | locus YDL040C, strain nat1, hits give low values 1.01 | locus YDL074C, strain BRE1, hits give low values 1.02 | locus YDL101C, strain DUN1, hits give low values 1.01 | locus YDL134C, strain PPH21, hits give low values 1 | locus YDL185W, strain tfp1, hits give low values 0.953 | locus YDL192W, strain arf1, hits give low values 0.97 | locus YDR001C, strain nth1, hits give low values 1.02 | locus YDR069C, strain doa4, hits give low values 1.02 | locus YDR101C, strain arx1, hits give low values 0.994 | locus YDR137W, strain rgp1, hits give low values 0.978 | locus YDR159W, strain sac3, hits give low values 0.93 | locus YDR162C, strain NBP2, hits give low values 0.974 | locus YDR195W, strain ref2 1.01 | locus YDR297W, strain sur2, hits give low values 1.01 | locus YDR318W, strain mcm21, hits give low values 0.978 | locus YDR334W, strain swr1, hits give low values 1.01 | locus YDR335W, strain msn5, hits give low values 1.01 | locus YDR363W, strain ESC2, hits give low values 1.01 | locus YDR388W, hits give low values 0.974 | locus YDR392W, strain spt3, hits give low values 0.927 | locus YDR502C, strain sam2, hits give low values 0.985 | locus YEL003W, strain gim4, hits give low values 1.02 | locus YEL037C, strain rad23, hits give low values 1.01 | locus YEL061C, strain CIN8 (second series), hits give low values 1.01 | locus YEL061C, strain CIN8, hits give low values 0.99 | locus YER002W, strain NOP16, hits give low values 1 | locus YER015W, strain faa2, hits give low values 1.01 | locus YER016W, strain bim1, hits give low values 0.988 | locus YER110C, hits give low values 0.982 | locus YER111C, strain swi4, hits give low values 1.02 | locus YER155C, strain BEM2 (second series), hits give low values 1.04 | locus YER155C, strain BEM2, hits give low values 0.985 | locus YER167W, strain BCK2, hits give low values 0.994 | locus YFR010W, strain ubp6, hits give low values 1.02 | locus YGL078C, strain dbp3, hits give low values 0.989 | locus YGL086W, strain mad1, hits give low values 1 | locus YGL167C, strain pmr1, hits give low values 1.01 | locus YGL173C, strain kem1, hits give low values 1.03 | locus YGL227W, strain vid30, hits give low values 1.01 | locus YGL240W, strain doc1, hits give low values 1.01 | locus YGL248W, strain PDE1, hits give low values 1 | locus YGL253W, strain hxk2, hits give low values 1 | locus YGR078C, strain PAC10, hits give low values 1.01 | locus YGR135W, strain pre9, hits give low values 0.986 | locus YGR252W, strain gcn5, hits give low values 1.21 | locus YHR013C, strain ard1, hits give low values 0.992 | locus YHR027C, strain rpn1, hits give low values 1 | locus YHR030C, strain SLT2, hits give low values 0.99 and 0.938 | locus YHR079C, strain IRE1 (second series), hits give low values 0.98 | locus YHR079C, strain IRE1, hits give low values 0.964 | locus YHR094C, strain hxt1, hits give low values 0.979 | locus YHR129C, strain ARP1, hits give low values 0.996 | locus YHR142W, strain chs7, hits give low values 1.02 | locus YHR200W, strain rpn10, hits give low values 0.985 | locus YIL066C, strain RNR3, hits give low values 0.988 | locus YIL073C, strain SPO22, hits give low values 0.831 | locus YIL125W, strain kgd1, hits give low values 0.962 | locus YIR030C, strain dcg1, hits give low values 0.982 | locus YJL092W, strain hpr5, hits give low values 1.01 | locus YJL095W, strain BCK1 (second series), hits give low values 1.02 | locus YJL095W, strain BCK1, hits give low values 1.01 and 0.954 | locus YJL115W, strain asf1, hits give low values 1 | locus YJL129C, strain trk1, hits give low values 1.01 | locus YJL134W, strain LCB3, hits give low values 0.99 | locus YJL154C, strain vps35, hits give low values 1.01 | locus YJL164C, strain tpk1, hits give low values 1 | locus YJL166W, strain qcr8, hits give low values 1.02 | locus YJL168C, strain set2, hits give low values 0.981 | locus YJL187C, strain SWE1 (second series), hits give low values 0.982 | locus YJL187C, strain SWE1, hits give low values 1.02 | locus YJR043C, strain POL32, hits give low values 1.02 | locus YJR066W, strain TOR1, hits give low values 0.92
